Results: PubChem BioAssay (NCATS)
Several values for one entry are separate records, joined by “and”; a condition that tells them apart may be missing. Identical values can stand only once. Records with an inconclusive call do not appear. Entries that show only a call come without a potency. Activity calls are given as the source filed them. Calls follow the shape of the dose curve; as a rule, active = well fitted inhibition curve with a large enough effect in the repeat runs; inconclusive = weak or mixed curves; inactive = flat fitted curve, though single readings scatter.
Potency is read from the fitted curve at half-maximal effect.

These molecules were tested against Cytochrome P450 2D6 (Homo sapiens) (UniProt P10635) (assay: Cytochrome P450 family 2 subfamily D member 6 (CYP2D6) small molecule antagonists: luciferase biochemical (cell-free) qHTS assay (AID 1645840; also: nearly all actives have a fitted effect of over 55% in size)). Conditions: P450-Glo CYP2D6 enzyme, luciferin luminescence, 1 h; series mostly up to 57.4 µM.
Chain of Cytochrome P450 2D6 (Homo sapiens) (P10635 whole entry, looked up): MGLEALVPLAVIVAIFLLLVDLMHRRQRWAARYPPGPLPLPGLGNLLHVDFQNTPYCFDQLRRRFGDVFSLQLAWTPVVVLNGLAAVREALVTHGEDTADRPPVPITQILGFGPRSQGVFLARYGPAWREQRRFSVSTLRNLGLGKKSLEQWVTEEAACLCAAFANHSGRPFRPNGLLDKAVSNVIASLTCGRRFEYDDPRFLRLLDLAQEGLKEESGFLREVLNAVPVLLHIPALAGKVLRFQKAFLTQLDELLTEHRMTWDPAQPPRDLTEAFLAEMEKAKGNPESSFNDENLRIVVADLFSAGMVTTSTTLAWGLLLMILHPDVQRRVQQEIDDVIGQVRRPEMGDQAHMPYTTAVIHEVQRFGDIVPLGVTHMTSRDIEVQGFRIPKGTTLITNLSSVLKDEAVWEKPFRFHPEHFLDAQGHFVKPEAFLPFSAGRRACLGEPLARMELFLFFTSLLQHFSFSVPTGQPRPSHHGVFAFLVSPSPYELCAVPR
Method in brief: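 P450-Glo luminescent screen: recombinant CYP2D6 enzyme–proluciferin substrate mix preincubated with compound 10 min at room temperature, then NADPH regeneration added for 1 h at room temperature. Detection reagent added for 20 min; luciferin light read as relative luminescence units.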
`CC(Cc1ccc(O)cc1)NCC(O)c1cc(O)cc(O)c1` (stereo unspecified) was tested, and the Potency was 11 µM (active).
With `O=[N+]([O-])/N=C1\NCCN1Cc1ccc(Cl)nc1` the Potency was “inactive”.
For `CCCN(CCC)c1c([N+](=O)[O-])cc(S(N)(=O)=O)cc1[N+](=O)[O-]`, the Potency was 29.1 µM (active).
In the case of `O=C(Nc1ccccc1-c1ccc(Cl)cc1)c1cccnc1Cl`, the Potency is reported as 22.4 µM (active).
With `CC1=NN=C(c2ccc(N)cc2)c2cc3c(cc2C1)OCO3` the Potency was 19 µM (active).
`CCCCCCCCCCCCCCCC[N+](C)(C)C` was tested, and the Potency was 871 nM (active) and 849 nM (active).
For `Cc1cc(O)ccc1Cl`, the Potency was “inactive”.
In the case of `Nc1c(Cl)c(Cl)c(Cl)c(Cl)c1Cl`, the Potency is reported as “inactive”.
For `O=[N+]([O-])c1cc([N+](=O)[O-])c2ccccc2c1`, the Potency was “inactive”.
In the case of `CC(O)CN1CCN(CC(=O)[O-])CCN(CC(=O)[O-])CCN(CC(=O)[O-])CC1.[Gd+3]` (stereo unspecified), the Potency is reported as “inactive”.
With `O=[N+]([O-])c1c2ccccc2cc2ccccc12` the Potency was “inactive”.
